These results are taken from PubChem BioAssay.

The structures appear in SMILES notation. Activity calls are given as the source filed them.

Assay [1] in a line: E. coli DRC41 culture turbidity changes, primary screen, E. coli filamentation inducer project, strain DRC41, OD650, 48 h (AID 1152).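 Also: E. coli MC1000 strain DRC41 lacking acrAB efflux pump and sulA.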 The following applies: E. coli DRC41 (acrAB sulA), higher = more signal, called active from +8 up or from −8 down.
The nature of assay [2]: small-molecule binders of probe aLefty1, primary screen, biochemical, small-molecule microarray, 635/667 nm fluorescence (AID 1153).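 Also: score merges spot fluorescence with signal-to-noise ratio from the scanned slide images.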 The following applies: higher = more signal.
Assay [3] is described as follows: PSAC antagonists in infected red cells, primary screen, cell-based, P. falciparum Indochina, OD700, 1 h (AID 1154). The note with it: P. falciparum Indochina infected RBC osmotic lysis, higher = more signal, called active from +8 up or from −8 down.
A short description of assay [4]: PSAC antagonists in infected red cells, primary screen, cell-based, P. falciparum Indochina, OD700, 2 h (AID 1155).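 Also: lysis reports solute entry through the parasite surface anion channel PSAC; channel blockers reduce lysis of infected cells.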 The following applies: P. falciparum Indochina infected erythrocytes, osmotic lysis OD700; higher = more signal, called active from +8 up or from −8 down.
The nature of assay [5]: osmotic lysis modulators in infected erythrocytes, primary screen, PSAC antagonist project, cell-based, P. falciparum Indochina, OD700, 3 h (AID 1156). The following applies: higher = more signal, called active from +8 up or from −8 down.
Assay [6] is described as follows: PSAC antagonists in infected red cells, primary screen, cell-based, P. falciparum Indochina, OD700, 18 h (AID 1157). The following applies: P. falciparum Indochina infected erythrocytes, osmotic lysis OD700, 18 h; higher = more signal, called active from +8 up or from −8 down.
Assay [7] can be described thus: modulators of S6 phosphorylation in cells, primary screen, cell-based, A549, cytoblot, luminescence, serum-stimulated (AID 1158).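 Also: serum-stimulated A549 lung adenocarcinoma cells; signal is phosphorylated S6 detected by cytoblot immunostaining with HRP secondary.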 The note with it: A549 phospho-S6 cytoblot, 5 h, higher = more signal.
Assay [8] has as its target NADPH oxidase 2 (Homo sapiens) (UniProt P04839). Put plainly: NOX2-dependent H2O2 signal modulators, primary screen, NOX inhibitor project, cell-based, HEK293-NOX2, PMA-stimulated, Amplex Red fluorescence (AID 1159). Also: test concentration not given here. The following applies: 45 min, higher = more signal, called active from +8 up or from −8 down.
In assay [9] the target is NADPH oxidase 4 (Homo sapiens) (UniProt Q9NPH5). Nature of the assay: NOX4-dependent H2O2 signal modulators, primary screen, NOX inhibitor project, cell-based, HEK293-NOX4, tetracycline-induced, Amplex Red fluorescence (AID 1160). The following applies: 45 min, higher = more signal, called active from +8 up or from −8 down.
The target of assay [10] is NADPH oxidase 5 (Homo sapiens) (UniProt Q96PH1). Nature of the assay: NOX5-dependent H2O2 signal modulators, primary screen, NOX inhibitor project, cell-based, HEK293-NOX5, Amplex Red fluorescence (AID 1161). The note with it: HEK293-NOX5, ionomycin, 45 min, higher = more signal.
Assay [11] is described as follows: A549 cell viability effects, profiling panel, calcein-AM fluorescence, 48 h, basal (AID 1162). Also: test concentration not given here. The note with it: higher = more signal.
Assay [12] can be described thus: adipocyte viability effects, profiling panel, cell-based, 3T3-L1 adipocytes, calcein-AM fluorescence, 48 h, basal (AID 1163). Also: test concentration not given here. The following applies: 3T3-L1 adipocytes viability, higher = more signal.
The nature of assay [13]: HepG2 cell viability effects, profiling panel, calcein-AM fluorescence, 48 h, basal (AID 1164). Also: test concentration not given here. The note with it: higher = more signal.
Assay [14] can be described thus: MM1S cell viability effects, profiling panel, calcein-AM fluorescence, 48 h, basal (AID 1165).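 Also: viability of MM1S multiple myeloma cells under basal unstimulated conditions; test concentration not given here.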 The following applies: higher = more signal.
The nature of assay [15]: basal RPMI8226 viability, no added stimulus, profiling panel, cell-based, calcein-AM fluorescence, 48 h, PK04 Diversity Set (AID 1166).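 Also: cells grown under basal conditions without added stimulus; test concentration not given here.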 The note with it: RPMI8226 myeloma viability, higher = more signal.
Assay [16] is described as follows: basal HepG2 mitochondrial membrane potential changes, profiling panel, cell-based, JC-1 fluorescence, 24 h, 100 nL compound (AID 1167). Also: test concentration not given here. The following applies: higher = more signal.
A short description of assay [17]: basal 3T3-L1 adipocyte mitochondrial potential changes, profiling panel, cell-based, JC-1 fluorescence, 3T3-L1 adipocytes, 24 h, 100 nL compound (AID 1168). Also: test concentration not given here. The note with it: JC-1 mitochondrial fluorescence, higher = more signal, called active from +8 up or from −8 down.
The nature of assay [18]: basal RPMI8226 mitochondrial membrane potential changes, profiling panel, cell-based, JC-1 fluorescence, 24 h, 100 nL compound (AID 1169). Also: test concentration not given here. The note with it: RPMI8226 myeloma, JC-1 mitochondrial potential fluorescence, higher = more signal.
Assay [19] is described as follows: basal MM1S mitochondrial membrane potential changes, profiling panel, cell-based, JC-1 fluorescence, 24 h, 100 nL compound (AID 1170). Also: test concentration not given here. The following applies: higher = more signal.
Assay [20] can be described thus: A549 lung cancer cell viability effects, profiling panel, resazurin fluorescence, 24 h, PK04 Diversity Set (AID 1171). Also: test concentration not given here. The note with it: higher = more signal, called active from +8 up or from −8 down. (In general: Alamar Blue is a resazurin reagent that responds to reducing activity.)

Chain of NADPH oxidase 5 (Homo sapiens) (Q96PH1 whole entry, looked up): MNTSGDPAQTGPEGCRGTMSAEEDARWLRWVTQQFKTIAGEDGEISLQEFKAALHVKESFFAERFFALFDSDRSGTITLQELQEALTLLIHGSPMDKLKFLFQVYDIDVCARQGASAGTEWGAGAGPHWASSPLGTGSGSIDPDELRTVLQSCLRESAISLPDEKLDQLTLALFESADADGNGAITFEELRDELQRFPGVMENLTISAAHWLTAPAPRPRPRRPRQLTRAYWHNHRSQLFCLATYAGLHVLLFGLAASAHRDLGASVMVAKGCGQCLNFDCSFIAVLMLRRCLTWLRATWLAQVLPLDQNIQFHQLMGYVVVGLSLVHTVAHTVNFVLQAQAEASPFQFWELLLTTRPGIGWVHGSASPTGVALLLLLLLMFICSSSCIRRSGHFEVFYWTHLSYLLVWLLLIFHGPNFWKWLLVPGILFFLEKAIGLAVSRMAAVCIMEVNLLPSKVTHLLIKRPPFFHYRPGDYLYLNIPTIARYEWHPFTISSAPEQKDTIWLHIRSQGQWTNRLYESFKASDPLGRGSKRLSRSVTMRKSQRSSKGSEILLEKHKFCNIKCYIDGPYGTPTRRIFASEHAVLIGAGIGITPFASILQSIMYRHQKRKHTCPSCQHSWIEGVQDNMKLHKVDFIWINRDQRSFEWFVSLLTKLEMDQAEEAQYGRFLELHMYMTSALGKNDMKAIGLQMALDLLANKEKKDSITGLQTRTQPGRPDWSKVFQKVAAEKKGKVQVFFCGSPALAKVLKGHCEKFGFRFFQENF
Chain of NADPH oxidase 4 (Homo sapiens) (Q9NPH5 whole entry, looked up): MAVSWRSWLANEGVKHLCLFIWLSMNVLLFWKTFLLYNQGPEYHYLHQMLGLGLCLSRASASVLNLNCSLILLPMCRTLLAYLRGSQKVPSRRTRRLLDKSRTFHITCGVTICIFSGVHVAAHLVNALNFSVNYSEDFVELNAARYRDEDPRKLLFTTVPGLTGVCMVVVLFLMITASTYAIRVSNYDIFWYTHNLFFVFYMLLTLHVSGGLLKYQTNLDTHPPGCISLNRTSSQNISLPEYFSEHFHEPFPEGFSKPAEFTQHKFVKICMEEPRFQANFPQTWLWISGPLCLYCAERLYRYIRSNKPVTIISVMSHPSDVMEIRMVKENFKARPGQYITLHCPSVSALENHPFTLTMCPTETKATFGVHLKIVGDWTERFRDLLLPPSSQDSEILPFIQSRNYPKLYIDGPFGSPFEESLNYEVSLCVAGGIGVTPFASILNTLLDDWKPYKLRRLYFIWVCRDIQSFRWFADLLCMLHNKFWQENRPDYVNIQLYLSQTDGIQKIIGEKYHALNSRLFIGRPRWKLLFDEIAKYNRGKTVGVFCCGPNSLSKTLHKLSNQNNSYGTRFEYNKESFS
Chain of NADPH oxidase 2 (Homo sapiens) (P04839 whole entry, looked up): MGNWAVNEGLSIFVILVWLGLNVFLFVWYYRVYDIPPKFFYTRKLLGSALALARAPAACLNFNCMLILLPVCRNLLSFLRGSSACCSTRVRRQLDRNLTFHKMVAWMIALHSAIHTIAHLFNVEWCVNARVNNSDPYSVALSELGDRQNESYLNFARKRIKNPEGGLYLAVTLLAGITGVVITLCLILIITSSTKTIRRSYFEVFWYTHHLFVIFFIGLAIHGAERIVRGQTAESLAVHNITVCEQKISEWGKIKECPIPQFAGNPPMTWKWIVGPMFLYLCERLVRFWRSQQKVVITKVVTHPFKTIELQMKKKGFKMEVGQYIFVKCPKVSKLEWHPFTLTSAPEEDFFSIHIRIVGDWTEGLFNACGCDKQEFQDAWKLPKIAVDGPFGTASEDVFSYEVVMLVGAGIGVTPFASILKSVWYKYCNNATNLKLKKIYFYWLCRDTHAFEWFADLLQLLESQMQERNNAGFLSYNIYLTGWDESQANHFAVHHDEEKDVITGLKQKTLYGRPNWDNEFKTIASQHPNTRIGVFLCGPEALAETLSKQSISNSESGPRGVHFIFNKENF

Take `CCCNC(=O)[C@@]1(C)c2ccccc2C(=O)N(C(C)C)[C@H]1c1ccc(CO)cc1`: the z-score in assay [1] was -0.374 (inactive); in assay [3] it was 4.24 (inactive); in assay [4] it was -0.445 (inactive); in assay [5], 2.44 (inactive); in assay [6], -0.804 (inactive); in assay [7] it was 2.12. The z-score was -2.39 (inactive) in assay [8]; -2.3 (inactive) in [9]; -3.6 in [10]; -0.23 in assay [11]; 0.793 in assay [12]; -0.13 in [13]. The z-score is -0.634 in assay [14]; -0.025 in assay [15]; 0.977 in assay [16]; -0.0917 (inactive) in assay [17]; 0.0976 in assay [18]; -0.426 in [19]. Also, the z-score in assay [20] was 0.788 (inactive). This compound also had a composite z-score in assay [2] of 0.0371.
As to `CC(C)OC(=O)C1=CCC(c2cccc(Cl)c2)O1` (stereo not given), the z-score in assay [1] is 0.504 (inactive); in [3], 26 (active); in [4], 6.53 (inactive); in [5], 0.751 (inactive); in [6] it was 0.296 (inactive); in assay [7], 1.8. Moreover, the z-score in assay [8] was -3.89 (inactive); in assay [9], -2.1 (inactive); in assay [10] it was -4.96; in assay [11] it was -1.14; in assay [12] it was 0.102; in assay [13], -0.582. In addition, the z-score is -1.57 in assay [14]; -1.58 in assay [15]; -0.231 in assay [16]; -0.076 (inactive) in assay [17]; 0.923 in assay [18]; -1.99 in [19]. Also, the z-score in assay [20] is 1.09 (inactive). This compound displayed a composite z-score in assay [2] of -0.142.
Consider `COCCOC(=O)N1C(=O)[C@@]2(c3ccccc31)[C@H](C(=O)N1CCCCCCC1)[C@H]1C(=O)O[C@H](c3ccccc3)[C@H](c3ccccc3)N1[C@@H]2c1ccccc1OCCO`, for which the z-score in assay [1] was -0.946 (inactive); in [3], 1.49 (inactive); in assay [4] it was 0.529 (inactive); in assay [5] it was 0.537 (inactive); in assay [6] it was 0.49 (inactive); in [7] it was -0.408. The z-score is 0.966 (inactive) in assay [8]; 0.739 (inactive) in assay [9]; 1.24 in assay [10]; -0.501 in [11]; 0.293 in assay [12]; 0.603 in [13]. The z-score is -0.252 in assay [14]; -1.84 in assay [15]; -0.114 in assay [16]; -0.226 (inactive) in assay [17]; -1.1 in assay [18]; -1.04 in assay [19]. In assay [20], the z-score is -0.467 (inactive). Moreover, in assay [2], the composite z-score was found to be 2.79.
Regarding `CN(C)CCCC[C@@H]1NC(=O)[C@@H]2C[C@H](C(=O)NCCCCCN)[C@H](c3ccc(O)cc3)N2C1=O`, the z-score in assay [1] was 0.195 (inactive); in assay [3], -0.327 (inactive); in assay [4], 0.0694 (inactive); in [5], 0.494 (inactive); in assay [6] it was -0.0676 (inactive); in [7] it was -0.431. For the same compound, the z-score in assay [8] is -0.487 (inactive); in assay [9], -0.159 (inactive); in assay [10] it was 0.701; in [11] it was 0.635; in assay [12], 0.177; in [13], -0.0772. Further, the z-score in [14] was 0.189; in assay [15], -0.115; in assay [16], 1.25; in assay [17], 0.665 (inactive); in assay [18], -0.286; in assay [19] it was -0.592. For the same compound, the z-score in assay [20] was -0.475 (inactive). The compound further yielded a composite z-score in [2] of -0.056.
As for `COCCn1c(C(=O)N(C)C)cc2c1C[C@H]1CN(C(=O)c3ccccc3)[C@@](Cc3ccc(F)cc3)(C(=O)OC)[C@@H]21`, the z-score in assay [1] was 0.118 (inactive); in [3], 0.666 (inactive); in [4], -0.34 (inactive); in assay [5], -0.0451 (inactive); in assay [6], 0.397 (inactive); in assay [7], -0.17. Also, the z-score in [8] is 0.395 (inactive); in assay [9], 0.211 (inactive); in assay [10] it was -1.69; in assay [11] it was 0.428; in [12] it was -0.687; in [13], 0.684. Besides, the z-score in assay [14] was -0.259; in [15] it was -0.362; in [16] it was 0.938; in [17], -0.499 (inactive); in assay [18] it was 0.172; in assay [19], -0.929. Moreover, the z-score in assay [20] is -0.774 (inactive). This compound came in with a composite z-score in [2] of 0.211.
For the compound `C=CCNC(=O)[C@H]1[C@@H]2C(=O)O[C@@H](c3ccccc3)[C@@H](c3ccccc3)N2[C@@H](c2ccc(O)cc2)[C@]12C(=O)Nc1ccc(C#Cc3ccc(OC)cc3)cc12`, the z-score was -0.837 (inactive) in assay [1]; 2.41 (inactive) in assay [3]; 1.05 (inactive) in assay [4]; -0.99 (inactive) in assay [5]; 0.859 (inactive) in assay [6]; -0.294 in assay [7]. In addition, the z-score is 0.143 (inactive) in [8]; -2.18 (inactive) in [9]; -0.436 in assay [10]; -1.06 in assay [11]; 0.205 in assay [12]; -1.78 in assay [13]. Further, the z-score was -2.37 in assay [14]; -4.35 in assay [15]; -0.385 in assay [16]; -0.0338 (inactive) in assay [17]; -1.22 in assay [18]; -0.614 in [19]. In addition, the z-score in [20] is -0.989 (inactive). In [2], the composite z-score was -0.0084.
Consider `O=C1C2C=CC(C(O)c3ccc(B(O)O)cc3)N(Nc3ccc([N+](=O)[O-])cc3)C2C(=O)N1c1ccccc1` (stereo not given), for which the z-score is -1.07 (inactive) in assay [1]; 2.01 (inactive) in assay [3]; 1.21 (inactive) in [4]; 0.136 (inactive) in assay [5]; 0.606 (inactive) in [6]; -0.537 in [7]. In addition, the z-score in assay [8] was -1.73 (inactive); in assay [9] it was -0.374 (inactive); in assay [10], -3.79; in assay [11], -2.05; in assay [12], -0.167; in assay [13], -5.4. Also, the z-score is 0.0297 in [14]; -4.09 in assay [15]; -1.66 in [16]; 3.71 (inactive) in assay [17]; -0.213 in [18]; -1.22 in assay [19]. Besides, in assay [20], the z-score is 0.0312 (inactive). In assay [2], this compound had a composite z-score of 0.363.
In the case of `COC(=O)[C@@]1(Cc2ccc(F)cc2)[C@H]2c3cc(C(=O)N(C)C)n(CCc4c[nH]c5ccc(OC)cc45)c3C[C@H]2CN1C(=O)c1ccccc1`, the z-score in assay [1] is -1.77 (inactive); in assay [3], 6.52 (inactive); in assay [4] it was 0.1 (inactive); in assay [5], 1.24 (inactive); in assay [6], -0.975 (inactive); in assay [7], 1.87. The z-score in [8] is -3.45 (inactive); in [9], -3.18 (inactive); in [10], -5.53; in assay [11], -0.906; in assay [12], 0.813; in assay [13], -0.885. The z-score was -0.64 in [14]; -1.79 in assay [15]; 0.922 in [16]; -0.939 (inactive) in [17]; -0.262 in assay [18]; -1.82 in assay [19]. Besides, in [20], the z-score was -0.752 (inactive). The compound further registered a composite z-score in [2] of 0.441.
Consider `Cc1ccc(S(=O)(=O)N2CC(C(=O)O)=CCC2c2ccccc2)cc1` (stereo not given), for which the z-score in [1] was -1.24 (inactive); in [3], 1.17 (inactive); in assay [4], 1.1 (inactive); in assay [5] it was 1.13 (inactive); in [6], 0.879 (inactive); in assay [7], -0.55. The z-score in assay [8] was -0.363 (inactive); in assay [9], -1.02 (inactive); in [10], -1.02; in assay [11], -0.901; in assay [12], 0.324; in [13], -0.772. For the same compound, the z-score is -0.249 in assay [14]; -1.19 in assay [15]; -0.644 in assay [16]; -2.04 (inactive) in [17]; -0.25 in [18]; 1.53 in [19]. In addition, in assay [20], the z-score was -0.717 (inactive). Also, in assay [2], the composite z-score is 0.0717.
